Reference: PubChem BioAssay
Activity calls are given as the source filed them.

How the values were obtained:
[1] = test system: PRMT1 (protein arginine N-methyltransferase 1); test: small molecules binding arginine methyltransferase PRMT1 – biochemical, small-molecule microarray, 635 nm fluorescence, primary screen (AID 1088); settings: higher = more signal;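 further: binding of Prmt1 protein to compounds spotted on small-molecule microarray slides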
[2] = growth effects on S. cerevisiae YJM789 – YJM789 clinical isolate, OD600, 24 h, basal, primary screen (AID 1089); settings: higher = more signal, called active from +8 up or from −8 down;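 further: growth of clinical yeast isolate S. cerevisiae YJM 789 seeded 1000 cells per well; test concentration not given here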
[3] = S. pombe growth modifiers, basal conditions – strain 972, OD600, 24 h, no modulator, primary screen (AID 1090);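 further: basal condition with compound alone and no growth modifier present; test concentration not given here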; settings: S. pombe 972 growth, higher = more signal, called active from +8 up or from −8 down
[4] = budding yeast growth modifiers under rapamycin – strain BY4716, OD600, 96 h, primary screen (AID 1091); further: test concentration not given here; settings: S. cerevisiae BY4716 + rapamycin, higher = more signal, called active from +8 up or from −8 down
[5] = target: Torsin-1A-interacting protein 2 (Homo sapiens) (UniProt Q8NFQ8); test: small molecules binding lysate-expressed LULL1 – cell lysate, human LULL1 lysate, 635/667 nm fluorescence, primary screen (AID 1092); settings: small-molecule microarray, hLULL1 lysate binding, 635 nm fluorescence; higher = more signal;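 further: probe is lysate of COS7 cells overexpressing human LULL1; score merges per-feature 667 nm fluorescence with signal-to-noise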
[6] = optical density change of DRC41 E. coli – strain DRC41, OD650, 24 h, E. coli filamentation project, primary screen (AID 1093);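 further: MC1000 strain lacking acrAB efflux and sulA so SOS filamentation is blocked; test concentration not given here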; settings: E. coli DRC41 growth, higher = more signal, called active from +8 up or from −8 down
[7] = probe aLefty2 binding to arrayed compounds – biochemical, biotinylated probe, 635/667 nm fluorescence, primary screen (AID 1094); settings: small-molecule microarray, higher = more signal;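 further: score merges spot fluorescence near 667 nm with spot signal-to-noise ratio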
[8] = test system: Noggin (protein binding on small-molecule microarray); test: small molecules binding Noggin protein – biochemical, 635/667 nm fluorescence, primary screen (AID 1095); settings: 635 nm fluorescence, higher = more signal;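 further: score merges 667 nm feature fluorescence with signal to noise over triplicate slides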
[9] = target: Neurogenic locus notch homolog protein 3 (Homo sapiens) (UniProt Q9UM47); test: small molecules binding NOTCH3 protein – biochemical, 635/667 nm fluorescence, primary screen (AID 1096); settings: small-molecule microarray, 635 nm fluorescence, higher = more signal
[10] = probe aEGFR binding to arrayed compounds – biochemical, biotinylated probe, 635/667 nm fluorescence, primary screen (AID 1097); settings: small-molecule microarray, higher = more signal;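 further: probe is a biotinylated anti-EGFR antibody binding compounds printed on slides; score combines fluorescence near 667 nm and signal to noise of each spot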
[11] = test system: Plasmodium falciparum Sir2 (PF13_0152, Sir2A); test: Plasmodium falciparum Sir2A binding compounds – biochemical, small-molecule microarray, 635 nm fluorescence, primary screen (AID 1098); settings: fluorescence 635 nm, higher = more signal;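 further: score merges spot fluorescence intensity with its signal-to-noise ratio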
[12] = probe aDKK1 binding to arrayed compounds – biochemical, biotinylated probe, 635/667 nm fluorescence, primary screen (AID 1099); settings: small-molecule microarray, higher = more signal;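 further: score merges 667nm spot fluorescence with signal to noise across triplicate slides; reference of the scale not given here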
[13] = probe aCHRDL2 binding to arrayed compounds – biochemical, biotinylated probe, 635/667 nm fluorescence, primary screen (AID 1100); settings: small-molecule microarray, higher = more signal
[14] = change in splice reporter luminescence, either direction, cell-based, HEK293, spliceosome inhibition project, primary screen (AID 1101); settings: HEK293 splicing luciferase reporter, 24 h, higher = more signal, called active from +8 up or from −8 down;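 further: HEK293 cells carrying a splicing-competent luciferase reporter gene; test concentration not given here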
[15] = target: Fibroblast growth factor 10 (Homo sapiens) (UniProt O15520); test: compounds binding fibroblast growth factor 10 – biochemical, small-molecule microarray, 635 nm fluorescence, primary screen (AID 1102); settings: FGF10 binding, fluorescence 635 nm, higher = more signal
[16] = test system: glycogen synthase kinase-3 (GSK3A per assay name; protocol says GSK3B); test: compounds binding glycogen synthase kinase-3 – biochemical, small-molecule microarray, 635 nm fluorescence, GSK3A, primary screen (AID 1103); settings: fluorescence 635 nm, higher = more signal; further: the record names both GSK3A and GSK3B
[17] = target: Epidermal growth factor receptor (Homo sapiens) (UniProt P00533); test: compounds binding epidermal growth factor receptor – biochemical, small-molecule microarray, 635 nm fluorescence, primary screen (AID 1104); settings: EGFR binding, higher = more signal;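 further: score merges 667 nm emission intensity with spot signal to noise over triplicate slides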
[18] = target: Follistatin-related protein 3 (Homo sapiens) (UniProt O95633); test: compounds binding follistatin-related protein 3 – biochemical, small-molecule microarray, 635 nm fluorescence, primary screen (AID 1105); settings: FSTL3 binding, higher = more signal;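 further: score merges emission near 667 nm and signal to noise per printed spot across three slides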
[19] = target: Dickkopf-related protein 1 (Homo sapiens) (UniProt O94907); test: small molecules binding DKK1 protein – biochemical, small-molecule microarray, 635 nm fluorescence scan, primary screen (AID 1106); settings: higher = more signal;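 further: score merges emission near 667 nm with signal to noise over three replicate slides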
[20] = test system: Inhibin beta A chain (activin A); test: small molecules binding activin A – biochemical, small-molecule microarray, 635 nm fluorescence scan, primary screen (AID 1107); settings: INHBA, higher = more signal;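 further: mouse activin A protein probed at 4.33 µg/mL on printed slides; score merges bound-protein fluorescence near 667 nm with spot signal-to-noise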

Sequence of Neurogenic locus notch homolog protein 3 (Homo sapiens) (Q9UM47 whole entry, looked up): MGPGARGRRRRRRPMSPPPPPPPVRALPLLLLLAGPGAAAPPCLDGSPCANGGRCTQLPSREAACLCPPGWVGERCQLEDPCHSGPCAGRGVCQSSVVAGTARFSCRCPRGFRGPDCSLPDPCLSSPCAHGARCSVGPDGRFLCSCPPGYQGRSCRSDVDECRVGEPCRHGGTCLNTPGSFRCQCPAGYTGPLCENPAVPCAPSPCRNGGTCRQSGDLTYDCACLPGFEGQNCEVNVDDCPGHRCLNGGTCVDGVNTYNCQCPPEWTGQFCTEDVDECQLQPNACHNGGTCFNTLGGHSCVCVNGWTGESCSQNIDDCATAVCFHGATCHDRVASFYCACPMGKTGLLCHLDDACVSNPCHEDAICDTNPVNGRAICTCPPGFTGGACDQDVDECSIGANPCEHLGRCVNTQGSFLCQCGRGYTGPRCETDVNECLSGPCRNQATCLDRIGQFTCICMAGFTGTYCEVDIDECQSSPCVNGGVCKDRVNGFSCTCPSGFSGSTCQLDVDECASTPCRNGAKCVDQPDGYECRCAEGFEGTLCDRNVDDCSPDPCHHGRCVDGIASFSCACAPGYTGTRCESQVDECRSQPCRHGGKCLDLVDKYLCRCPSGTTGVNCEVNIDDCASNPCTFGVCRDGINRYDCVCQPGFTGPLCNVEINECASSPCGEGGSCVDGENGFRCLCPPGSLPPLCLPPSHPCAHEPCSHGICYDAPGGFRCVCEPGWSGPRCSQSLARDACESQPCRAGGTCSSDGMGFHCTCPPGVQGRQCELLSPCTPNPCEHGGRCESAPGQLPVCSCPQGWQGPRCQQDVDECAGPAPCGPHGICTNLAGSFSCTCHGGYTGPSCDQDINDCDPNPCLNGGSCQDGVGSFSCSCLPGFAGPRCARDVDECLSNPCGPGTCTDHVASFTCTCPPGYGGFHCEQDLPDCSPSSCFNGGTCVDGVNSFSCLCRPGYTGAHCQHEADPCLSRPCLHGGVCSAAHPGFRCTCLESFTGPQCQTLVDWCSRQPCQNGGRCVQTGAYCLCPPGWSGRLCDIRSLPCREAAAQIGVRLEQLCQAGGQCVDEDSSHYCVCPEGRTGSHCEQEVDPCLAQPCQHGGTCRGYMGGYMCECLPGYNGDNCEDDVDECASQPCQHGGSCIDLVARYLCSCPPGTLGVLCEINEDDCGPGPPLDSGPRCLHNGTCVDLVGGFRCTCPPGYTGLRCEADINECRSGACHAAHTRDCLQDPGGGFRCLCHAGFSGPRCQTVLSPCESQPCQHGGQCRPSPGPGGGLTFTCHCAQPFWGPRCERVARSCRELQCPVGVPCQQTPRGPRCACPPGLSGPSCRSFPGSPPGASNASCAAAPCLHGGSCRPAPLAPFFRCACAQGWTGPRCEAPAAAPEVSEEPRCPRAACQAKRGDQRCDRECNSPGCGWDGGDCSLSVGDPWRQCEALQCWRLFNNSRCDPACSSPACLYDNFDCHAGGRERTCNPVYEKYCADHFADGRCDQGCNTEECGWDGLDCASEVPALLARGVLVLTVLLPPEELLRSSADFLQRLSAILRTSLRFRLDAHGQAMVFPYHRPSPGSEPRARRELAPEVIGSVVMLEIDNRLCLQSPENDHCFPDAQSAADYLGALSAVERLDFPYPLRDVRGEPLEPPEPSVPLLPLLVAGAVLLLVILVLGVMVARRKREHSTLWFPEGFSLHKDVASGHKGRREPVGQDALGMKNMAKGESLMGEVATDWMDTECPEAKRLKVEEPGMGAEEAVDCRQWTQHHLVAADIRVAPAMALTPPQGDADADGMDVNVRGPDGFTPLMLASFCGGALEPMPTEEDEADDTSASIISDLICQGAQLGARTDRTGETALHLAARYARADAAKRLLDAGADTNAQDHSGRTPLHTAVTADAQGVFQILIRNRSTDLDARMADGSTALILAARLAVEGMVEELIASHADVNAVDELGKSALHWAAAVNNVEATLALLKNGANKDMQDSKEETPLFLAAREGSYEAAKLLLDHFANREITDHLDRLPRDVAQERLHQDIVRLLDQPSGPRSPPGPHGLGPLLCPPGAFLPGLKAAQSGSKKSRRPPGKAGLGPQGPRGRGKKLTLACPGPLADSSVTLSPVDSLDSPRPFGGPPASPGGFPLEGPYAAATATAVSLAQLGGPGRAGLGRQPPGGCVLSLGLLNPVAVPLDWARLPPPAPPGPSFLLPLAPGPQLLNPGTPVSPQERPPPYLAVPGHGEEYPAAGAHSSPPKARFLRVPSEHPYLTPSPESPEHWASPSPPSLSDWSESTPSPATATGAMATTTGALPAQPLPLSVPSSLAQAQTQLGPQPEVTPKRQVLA
Sequence of Fibroblast growth factor 10 (Homo sapiens) (O15520 whole entry, looked up): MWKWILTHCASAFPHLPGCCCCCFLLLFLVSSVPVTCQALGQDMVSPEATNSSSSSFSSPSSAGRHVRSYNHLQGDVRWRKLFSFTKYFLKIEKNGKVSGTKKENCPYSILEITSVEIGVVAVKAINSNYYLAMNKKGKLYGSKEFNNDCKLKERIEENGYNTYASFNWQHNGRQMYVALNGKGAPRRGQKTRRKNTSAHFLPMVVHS
Sequence of Torsin-1A-interacting protein 2 (Homo sapiens) (Q8NFQ8 whole entry, looked up): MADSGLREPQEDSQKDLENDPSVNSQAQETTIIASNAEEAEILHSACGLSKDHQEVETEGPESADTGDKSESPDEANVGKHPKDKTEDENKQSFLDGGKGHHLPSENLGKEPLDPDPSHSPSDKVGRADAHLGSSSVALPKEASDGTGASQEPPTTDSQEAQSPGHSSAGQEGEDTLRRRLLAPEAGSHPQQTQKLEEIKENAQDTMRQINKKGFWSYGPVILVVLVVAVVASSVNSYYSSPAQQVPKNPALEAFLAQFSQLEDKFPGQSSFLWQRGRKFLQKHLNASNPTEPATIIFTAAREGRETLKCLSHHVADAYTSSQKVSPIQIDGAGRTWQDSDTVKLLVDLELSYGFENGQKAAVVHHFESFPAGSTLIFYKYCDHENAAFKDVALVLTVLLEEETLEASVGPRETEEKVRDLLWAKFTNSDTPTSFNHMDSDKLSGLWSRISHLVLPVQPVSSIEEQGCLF
Sequence of Epidermal growth factor receptor (Homo sapiens) (P00533 whole entry, looked up): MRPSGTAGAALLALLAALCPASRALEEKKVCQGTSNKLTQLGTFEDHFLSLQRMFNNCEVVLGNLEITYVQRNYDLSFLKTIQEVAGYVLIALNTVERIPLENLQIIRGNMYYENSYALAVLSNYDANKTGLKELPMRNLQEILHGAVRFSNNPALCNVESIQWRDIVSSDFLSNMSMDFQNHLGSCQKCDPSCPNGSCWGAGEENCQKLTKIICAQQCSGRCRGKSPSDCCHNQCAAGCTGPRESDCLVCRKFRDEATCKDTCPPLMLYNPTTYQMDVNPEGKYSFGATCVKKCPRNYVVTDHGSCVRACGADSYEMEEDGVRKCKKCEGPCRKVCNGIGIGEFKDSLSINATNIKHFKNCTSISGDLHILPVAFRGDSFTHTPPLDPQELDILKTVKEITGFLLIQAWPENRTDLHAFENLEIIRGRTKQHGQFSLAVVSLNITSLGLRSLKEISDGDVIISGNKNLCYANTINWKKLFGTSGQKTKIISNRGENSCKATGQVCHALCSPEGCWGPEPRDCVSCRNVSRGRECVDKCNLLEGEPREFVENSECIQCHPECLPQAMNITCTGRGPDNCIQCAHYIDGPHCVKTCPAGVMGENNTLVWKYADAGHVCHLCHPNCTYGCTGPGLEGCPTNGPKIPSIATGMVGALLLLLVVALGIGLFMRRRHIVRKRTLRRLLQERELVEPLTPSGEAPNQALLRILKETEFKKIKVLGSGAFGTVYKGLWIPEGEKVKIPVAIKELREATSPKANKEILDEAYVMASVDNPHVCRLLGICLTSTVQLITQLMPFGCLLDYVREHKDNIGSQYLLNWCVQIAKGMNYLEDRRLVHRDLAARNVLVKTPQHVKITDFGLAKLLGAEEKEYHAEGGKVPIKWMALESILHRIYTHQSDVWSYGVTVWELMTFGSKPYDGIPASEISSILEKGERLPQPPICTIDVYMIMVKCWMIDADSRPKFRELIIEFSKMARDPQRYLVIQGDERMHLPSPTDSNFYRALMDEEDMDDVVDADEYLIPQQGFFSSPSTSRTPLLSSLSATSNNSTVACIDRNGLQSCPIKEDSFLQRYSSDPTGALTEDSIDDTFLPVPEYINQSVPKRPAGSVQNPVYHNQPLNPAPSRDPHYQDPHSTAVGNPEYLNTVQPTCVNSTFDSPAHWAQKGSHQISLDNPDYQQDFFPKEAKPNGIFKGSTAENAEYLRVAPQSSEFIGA
Sequence of Dickkopf-related protein 1 (Homo sapiens) (O94907 whole entry, looked up): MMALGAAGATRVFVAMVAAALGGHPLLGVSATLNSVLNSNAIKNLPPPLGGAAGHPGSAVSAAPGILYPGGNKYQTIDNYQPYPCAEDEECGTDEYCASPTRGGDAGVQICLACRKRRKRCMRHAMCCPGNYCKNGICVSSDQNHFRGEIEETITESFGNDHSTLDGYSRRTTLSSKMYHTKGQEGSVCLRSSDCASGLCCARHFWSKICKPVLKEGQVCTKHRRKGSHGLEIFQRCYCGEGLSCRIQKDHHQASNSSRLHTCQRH
Sequence of Follistatin-related protein 3 (Homo sapiens) (O95633 whole entry, looked up): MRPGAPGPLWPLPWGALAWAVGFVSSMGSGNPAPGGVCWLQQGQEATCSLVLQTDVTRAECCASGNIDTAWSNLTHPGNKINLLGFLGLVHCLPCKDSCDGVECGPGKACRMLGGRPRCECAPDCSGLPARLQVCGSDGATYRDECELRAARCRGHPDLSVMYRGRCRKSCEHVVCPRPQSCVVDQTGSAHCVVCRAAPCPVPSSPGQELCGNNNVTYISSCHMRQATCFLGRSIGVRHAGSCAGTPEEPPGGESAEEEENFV

Compound	composite z-score [1]	z-score [2]	z-score [3]	z-score [4]	composite z-score [5]	z-score [6]	composite z-score [7]	composite z-score [8]	composite z-score [9]	composite z-score [10]	composite z-score [11]	composite z-score [12]	composite z-score [13]	z-score [14]	composite z-score [15]	composite z-score [16]	composite z-score [17]	composite z-score [18]	composite z-score [19]	composite z-score [20]
CC(=O)OC[C@H]1O[C@@H](ON=C(C)CCN2CCCc3nc(C)c(C)cc32)[C@H](OC(C)=O)[C@@H](OC(C)=O)[C@@H]1OC(C)=O	1.55	0.215 (inactive)	0.0313 (inactive)	0.427 (inactive)	0.993	-0.722 (inactive)	-0.136	0.952	1.11	0.0781	0.541	-0.132	-0.638	-0.548 (inactive)	1.03	1.29	0.804	1.26	0.855	-0.263
CO[C@H]1COC(=O)[C@H](C)NC(=O)[C@@H](C)COC(=O)[C@H]2CCCN2C(=O)CC=C[C@H]1C	1.08	-0.282 (inactive)	-0.658 (inactive)	-0.571 (inactive)	-0.412	0.492 (inactive)	-0.138	0.542	0.358	-0.0689	-0.139	-0.377	-0.823	-0.447 (inactive)	0.764	0.945	0.627	0.736	1.55	-0.252
CON=C(C)CCC(=O)OC[C@H]1O[C@H](c2ccccc2)C=C[C@@H]1Oc1ccc(OC)cc1	0.0846	1.34 (inactive)	-0.241 (inactive)	1.4 (inactive)	-0.225	0.403 (inactive)	-0.176	0.411	-0.0061	-0.0783	0.712	-0.174	-0.15	0.115 (inactive)	0.142	-0.496	0.213	0.189	0.474	0.854
CC(C)(C)N1C(=O)[C@H]2[C@H]3[C@H](O)C=CC(=O)[C@@H]3CC[C@H]2C1=O	-0.832	0.985 (inactive)	0.632 (inactive)	1.12 (inactive)	-0.117	0.208 (inactive)	-0.0258	0.891	0.604	0.0469	0.294	-0.407	-0.428	-0.128 (inactive)	0.429	0.695	0.437	0.711	0.715	-0.214
C#CCCCON=C1C[C@@H](O)[C@@H](O)[C@@H]2[C@@H]3C(=O)N(Cc4ccccc4)C(=O)[C@@H]3CC[C@@H]12	-0.526	-0.956 (inactive)	-0.351 (inactive)	-1.61 (inactive)	-0.569	0.49 (inactive)	-0.0409	0.224	0.0798	-0.14	-0.596	-0.0538	0.0175	0.351 (inactive)	-0.158	-0.287	0.193	-0.016	-0.211	0.359
O=C(NN=C1C[C@@H](O)[C@@H](O)[C@@H]2[C@@H]3C(=O)N(C4CCCCC4)C(=O)[C@@H]3CC[C@H]12)OCc1ccccc1	-0.511	0.298 (inactive)	0.267 (inactive)	0.799 (inactive)	0.352	-0.0442 (inactive)	-0.0239	-0.177	-0.0963	-0.0461	0.0222	0.691	1.07	-0.177 (inactive)	0.836	0.0816	0.554	-0.483	-0.504	-0.0726
CC(C)=CCCC(C)=CCON=C1C[C@@H](O)[C@@H](O)[C@@H]2[C@@H]3C(=O)N(C(C)(C)C)C(=O)[C@@H]3CC[C@H]12	0.64	0.0423 (inactive)	0.473 (inactive)	-0.656 (inactive)	0.312	0.281 (inactive)	-0.138	0.919	0.539	-0.0466	0.0059	0.0507	-0.396	0.129 (inactive)	0.396	0.563	0.512	0.392	0.432	-0.159
CCOC(=O)[C@H](CC(C)C)NC(=O)CCC1CC(OC(=O)NCc2cccc3ccccc23)CC2(CCCC(COC(=O)NCC3CCCCC3)O2)O1 (stereo not given in full)	1.47	-0.402 (inactive)	-0.947 (inactive)	0.0127 (inactive)	1.11	-0.683 (inactive)	-0.0151	0.895	0.818	-0.0828	0.442	-0.11	-0.369	-1.42 (inactive)	0.924	0.941	0.344	0.855	0.6	0.0385
O=C1[C@H]2[C@H]3[C@H](O)[C@H](O)CC(=NOCc4ccccc4)[C@@H]3CC[C@H]2C(=O)N1C[C@@H]1CCCO1	-0.423	-0.857 (inactive)	0.767 (inactive)	-0.369 (inactive)	0.292	1.27 (inactive)	-0.114	0.228	0.237	-0.0151	0.0048	-0.168	-0.21	0.274 (inactive)	0.179	-0.451	-0.0735	-0.304	-0.028	0.164
